Reference: PubChem BioAssay

Assay: change in splice reporter luminescence, either direction, cell-based, HEK293, spliceosome inhibition project, primary screen (AID 1101);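 also: HEK293 cells carrying a splicing-competent luciferase reporter gene; test concentration not given here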
Settings: HEK293 splicing luciferase reporter, 24 h, higher = more signal, called active from +8 up or from −8 down

z-score, inactive:
CCCC1(C(=O)OC)C=C2C(=C(C)C(=O)C2C)CN1 (configuration not stated) 0.888
NCCCCCNC(=O)[C@@H]1C[C@@H]2C(=O)N[C@@H](CCCCN)C(=O)N2[C@@H]1c1ccc(O)cc1 0.498
CCCN1C(=O)[C@]2(Cc3ccccc31)N=C(c1ccc(OCCCO)cc1)O[C@@H]2c1ccccc1 -0.898
CCN(CC)c1ccc(N2CC=CC34O[C@@H]5/C=C\CCCOC(=O)C5[C@H]3C(=O)N(C(C)CO)[C@@H]4C2=O)cc1 (some centres not stated) -0.0084
NC(=O)[C@H]1[C@@H]2C(=O)O[C@@H](c3ccccc3)[C@@H](c3ccccc3)N2[C@@H](c2ccc(OCCO)cc2)[C@]12C(=O)Nc1ccc(C#CCCO)cc12 0.728
CC(C)C(CO)N1C(=O)[C@@H]2[C@H]3C(=O)OCC=C[C@H]3OC23C=CCN(c2ccc(Cl)cc2)C(=O)[C@@H]13 (some centres not stated) 0.121
C=CCNC(=O)[C@@H]1[C@H]2C(=O)O[C@H](c3ccccc3)[C@H](c3ccccc3)N2[C@H](c2ccccc2OCCO)[C@@]12C(=O)Nc1ccc(C#CCC(C(=O)OC)C(=O)OC)cc12 -3.31
COc1ccc(C#Cc2ccc3c(c2)[C@]2(C(=O)N3)[C@H](C(=O)O)[C@H]3C(=O)O[C@H](c4ccccc4)[C@H](c4ccccc4)N3[C@@H]2c2ccc(O)cc2)cc1 -0.264
CCCC[C@@H](O)C1=C(COC)C[C@H]2C(=O)N(Cc3ccccc3)C(=O)[C@H]2[C@H]1CO 0.296
COC(=O)[C@@]1(Cc2ccc(F)cc2)[C@H]2c3cc(C(=O)N4CCCC4)n(Cc4ccc(C)c(F)c4F)c3C[C@H]2CN1C(=O)c1ccccc1 -4.09
C=CCNC(=O)[C@@H]1[C@H]2C(=O)O[C@H](c3ccccc3)[C@H](c3ccccc3)N2[C@H](c2ccc(O)cc2)[C@@]12C(=O)N(C(=O)OCCOC)c1ccc(C#CC3=CCCCC3)cc12 -1.19
C#Cc1cc2ccccc2oc1=O 3.33
COc1cc(NN2C(C(O)c3cc(OC)c(OC)c(OC)c3)C=CC3C(=O)N(C)C(=O)C32)cc(OC)c1OC (configuration not stated) 0.255
CO[C@H]1O[C@H](CO)[C@@H](OC(=O)Nc2ccccc2)[C@H](OC(=O)c2cc3ccccc3[nH]2)[C@H]1OC(=O)c1cc2ccccc2[nH]1 -0.447
CCOC(=O)C[C@H]1[C@H](OC(=O)Cc2ccc3c(c2)OCO3)[C@@H](NC(=O)c2ccc3ccccc3n2)c2cc(OCCCO)ccc2N1C(=O)c1ccc2ccccc2n1 -1.63
COc1ccc(C#Cc2ccc3c(c2)[C@]2(C(=O)N3)[C@H](c3ccc(OCCO)cc3)N3[C@H](c4ccccc4)[C@H](c4ccccc4)OC(=O)[C@H]3[C@@H]2C(=O)NC[C@H](O)c2ccccc2)cc1 -0.124
NCCCCCNC(=O)[C@H]1C[C@H]2C(=O)N3CCC[C@H]3C(=O)N2[C@H]1c1cccc(OCCO)c1 0.125
CO[C@H]1O[C@H](CO)[C@@H](OC(=O)Nc2ccc(Br)cc2)[C@@H]2OC(=O)[C@@H](Cc3ccccc3)C/C=C/C[C@H](Cc3ccccc3)C(=O)O[C@@H]12 -0.913
CCOC(=O)[C@@H]1CCCCN1C(=O)C(=O)OC 1.11
O=C(Cc1ccccc1)[C@H]1C2C=CCCC(c3ccccc3)=C2CN1Cc1ccccc1 (some centres not stated) -0.445
CCOC(=O)C[C@H]1[C@H](OC(=O)Cc2ccc3c(c2)OCO3)[C@@H](NC(=O)C2CCCCC2)c2cc(OCCCO)ccc2N1C(=O)c1ccccc1 -0.664
C=C[C@H](C)[C@H](OC(=O)Nc1ccc(SC)cc1)c1ccc(OCCO)cc1 -3.34
CCCCC(CC)C(O)C1C=CC2C(=O)N(c3ccccc3)C(=O)C2N1Nc1ccccc1F (configuration not stated) -0.561
Cc1ccc(C(C)CC(O)C2C=CC3C(=O)N(c4ccccc4)C(=O)C3N2Nc2ccccc2)o1 (configuration not stated) -0.392
CCOC(=O)C1=C[C@@H](C(C)(C)C)N(S(=O)(=O)c2ccc(C)cc2)[C@H]1c1cccc2ccccc12 -0.134
CC(C)N1C(=O)C[C@@](C(=O)NC2CC2)(c2ccc([N+](=O)[O-])cc2)[C@H]1c1ccc(CO)cc1 -1.34
COC(=O)c1c(CC[C@@H](CO)NC(=O)N2CCC[C@H]2Cn2cc(C3(O)CCCCC3)nn2)oc(C(C)=O)c1C(=O)OC -0.503
